In PubChem BioAssay:

Target: Concanavalin-A (Canavalia ensiformis) (UniProt P02866)
Experiment: compounds binding concanavalin A lectin – biochemical, small-molecule microarray, Alexa647 label, 635 nm, artefact control for SMM control protein annotation, primary screen (AID 1127);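 also: z combines 667 nm emission intensity with signal-to-noise across three replicate slides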
Conditions: ConA-A647 binding fluorescence, higher = more signal

Sequence of Concanavalin-A (Canavalia ensiformis) (P02866 whole entry, looked up): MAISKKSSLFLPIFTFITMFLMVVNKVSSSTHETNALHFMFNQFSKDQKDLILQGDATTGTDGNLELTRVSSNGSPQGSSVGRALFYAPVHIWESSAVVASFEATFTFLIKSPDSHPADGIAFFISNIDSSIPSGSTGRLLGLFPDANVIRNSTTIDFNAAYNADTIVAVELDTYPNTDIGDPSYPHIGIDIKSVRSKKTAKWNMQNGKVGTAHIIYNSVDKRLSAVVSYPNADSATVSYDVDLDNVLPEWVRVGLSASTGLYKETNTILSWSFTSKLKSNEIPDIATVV

Point of comparison: `CCOC(=O)C[C@H]1[C@H](OC(=O)c2ccccc2-c2ccccc2)[C@@H](NC(=O)c2ccc(-c3ccccc3)cc2)c2cc(OCCCO)ccc2N1C(=O)Cc1ccc(OC)cc1`, composite z-score 0.398. Against it:
- C=CCc1cccc([C@@H]2[C@@H](C)CC[C@H]3C(=O)N4[C@H](c5cccc(CC=C)c5)[C@@H](C)CC[C@H]4C(=O)N23)c1 — higher, 1.03
- CCCCCCc1nc(C2CC2)c(C)c2c1[Si](C(C)C)(C(C)C)OC2 — lower, -0.693
- CC(C)(C)OC(=O)CC[C@]1(C(=O)NCCN2CCOCC2)N=C(c2ccc(OCCCO)cc2)O[C@H]1c1ccccc1CN=[N+]=[N-] — higher, 0.922
- C=CCN1C(=O)[C@@]2(Cc3ccccc3)N=C(c3ccc(OCCCO)cc3)O[C@H]2c2ccccc21 — higher, 1.15
- C=CCC(OC(C)=O)[C@@H]1[C@@H](N(Cc2cc3ccccc3o2)C(=O)c2ccc(C)cc2)c2cc(OCCCO)ccc2N1C(=O)c1ccc2ccccc2n1 (stereo partly specified) — lower, -0.304
- C=C(C(=O)CC[C@H](OC(=O)c1ccccc1-c1ccccc1C(=O)O)c1ccc(CO)o1)C(C)C — higher, 1.07
- O=C(CS)NCCCCCNC(=O)[C@H]1C[C@H]2C(=O)N3CCC[C@H]3C(=O)N2[C@H]1c1ccc(O)cc1 — lower, -0.736
- N#Cc1ccc(NN2C(C(O)CCc3ccccc3)C=CC3C(=O)N(c4ccccc4)C(=O)C32)cc1 (stereo unspecified) — higher, 0.831
- O=[N+]([O-])c1ccc(C[n+]2ccc3ccc(O)cc3c2)o1 — higher, 1.11
- Cc1ccc(S[C@]2(C(=O)NC(C)C)CC(=O)N(Cc3cc(C(F)(F)F)cc(C(F)(F)F)c3)[C@@H]2c2ccc(CO)cc2I)cc1 — lower, -0.442
